Experimental data from ChEMBL document CHEMBL3988442, “University of Dundee, Small-Polar-MMV Screening Library” (2021).
In all, about 48,000 compounds went through this assay and about 13,000 (27%) showed an effect of 50% or more. This is one part of the list.

Tested on: Wolbachia pipientis
Assay: Anti-Wolbachia Cell-Based Screen
Assay type: functional
Design: scale not given: in the data most compounds retested in dose-response had high values
Details: 5 µM

| Structure (SMILES) | Percent Effect [%] |
| --- | --- |
| CN1CC[C@]2(CN(C(=O)c3ccc[nH]3)C[C@H]2c2ccccc2)C1=O | -8.445 |
| CC(=O)N1CCOC(c2c(C(=O)NCCN(C)C)sc3ccccc23)C1 (stereo not given) | 169.5 |
| COc1cc(C(=O)N(C)Cc2nccn2CC(F)(F)F)ccc1C | 111.1 |
| O=S(=O)(NCCc1ccccc1F)N1CCOCC1 | 104.5 |
| CCc1c(C)nc2cc(C3CCN(Cc4cccnc4)C3)nn2c1O (stereo not given) | 85.92 |
| COc1ccccc1N1CCN(C(=O)CSCC2CC2)C(C)C1 (stereo not given) | 12.11 |
| COC1CCN(CCNC(=O)NC(C)c2ccc(F)c(F)c2)CC1 (stereo not given) | 2.95 |
| COc1cc(CO)ccc1OCc1nc(C(C)C)no1 | -5.276 |
| c1ccc2nc(N3CCCC3)c(NCc3nnc4n3CCC4)nc2c1 | -27.33 |
| CNc1cc(N2CCCC2CNCc2ccc(Cl)o2)ncn1 (stereo not given) | 6.692 |
| CS(=O)(=O)N1CCOC2(CCN(c3ncccn3)CC2)c2ccccc21 | -2.489 |
| C[S+]([O-])c1nncn1CC(=O)c1cccc(Cl)c1 (stereo not given) | 6.672 |
| Cc1ncsc1C(=O)OCCN1CCCc2ccccc21 | 101.6 |
| CCn1nc(CNC(=O)C2CCCN(CC(N)=O)C2)c2ccccc21 (stereo not given) | 4.996 |
| CC(=O)CCCC(=O)N(Cc1ccsc1)CC(C)C | -0.6388 |
| CS(=O)(=O)NC1CCN(C(=O)NCCNc2ccccn2)CC1 | 2.154 |
| O=C(N[C@H]1CN(C2CCOCC2)C[C@@H]1C1CC1)c1cc(O)no1 | 17.55 |
| Cc1cn2nc(N3CCCC3C(=O)N3CCOCC3)sc2n1 (stereo not given) | -18.11 |
| Cc1cnn(-c2cccc(N3CCCC3)n2)c1 | 2.122 |
| CN1CCCC(c2cccc(CCC(=O)NCC3(C)COC3)n2)C1 (stereo not given) | 99.75 |
| C[C@@H]1CN(C(=O)c2ccc[nH]2)C[C@]12CCN(CCN1CCCC1)C2=O.O=C(O)C(F)(F)F | 108.3 |
| Cn1cc(-c2ccnc(NCC3CCCCO3)n2)cn1 (stereo not given) | -0.1287 |

| Structure (SMILES) | Percent Effect [%] |
| --- | --- |
| C1CCC(N2CCCN(c3nc(C4CC4)no3)CC2)C1 | 19.76 |
| CCc1nc2n(n1)CC(NCc1ccccc1OCC(=O)NC)CC2 (stereo not given) | 0.2163 |
| CC(Cn1cccn1)NC(=O)Cc1cccs1 (stereo not given) | 8.385 |
| CN(C)c1nc(-c2ccncc2)nc2c1CCN(C(=O)[C@H](N)CO)C2 | 12.11 |
| CCC(C)n1cnc(S(=O)(=O)N(C)C)c1 (stereo not given) | -2.659 |
| CCCNC(=O)N1CCc2ccc(S(=O)(=O)N3CCCC3)cc2C1 | -4.985 |
| CC(NC(=O)Cc1ccon1)c1ccc(OCC2CC2)c(F)c1 (stereo not given) | 0.6015 |
| OCCC1CN(c2ncnc3[nH]cnc23)CCN1Cc1ccccc1F (stereo not given) | -3.014 |
| Cc1cccc(C)c1OC1CN(C(=O)C2CCCN(C(=O)N(C)C)C2)C1 (stereo not given) | -13.19 |
| Cc1nn(C)c(C)c1CCC(=O)NCC1(C(N)=O)CCOCC1 | 112 |
| Cc1ccccc1CN1CCCN(CCN2CCOC2=O)CC1 | 6.019 |
| Cc1ccc(CN2CCOC3(CCN(C(=O)C4CC=CC4)CC3)C2)cc1.O=C(O)C(F)(F)F | 15.78 |
| Cc1nc(N2CCOCC2)nc(C)c1NC(=O)COc1ccccc1 | 15.56 |
| Cc1oncc1C(=O)N1CCC2(CCN(Cc3cccc(F)c3)C2=O)C1 (stereo not given) | 82.89 |
| CC(C)c1nnc(CNc2ccc(SC(F)(F)F)cc2)o1 | -0.02401 |
| Cc1cccc2c1nc(COCC(=O)O)n2-c1ccsc1 | 2.323 |
| O=C(Nc1ccnc(OC2CCOC2)c1)c1cc(F)ccc1F (stereo not given) | -0.1893 |
| CCN(CC)S(=O)(=O)N(CC)Cc1ccc2c(c1)OCCO2 | 92.18 |
| COC(=O)NCC(=O)N1CCCCC1c1nc2cc(F)ccc2[nH]1 (stereo not given) | -29.13 |
| Cc1nnc(C(C)N2CCCN(Cc3ccc(C#N)cc3)CC2)o1 (stereo not given) | 105.5 |
| COc1cccc(-c2noc(C3CCN(CC4CCCCC4)C3)n2)c1.Cl (stereo not given) | 96.8 |
| CC(CNC(=O)c1ccccc1Oc1cccnc1)N(C)C (stereo not given) | 3.869 |

| Structure (SMILES) | Percent Effect [%] |
| --- | --- |
| CCN1C[C@H]2CCN(C(=O)NC3CCCC3)CC[C@H]2S1(=O)=O | 7.84 |
| COc1cnc(N2CCCC(c3ncc[nH]3)C2)nc1 (stereo not given) | -2.958 |
| CN1C[C@@H]2CN(Cc3ccsc3)CCC[C@]2(C(=O)O)C1.O=C(O)C(F)(F)F.O=C(O)C(F)(F)F | 3.355 |
| CSc1ccc(CNC(=O)C2CC(=O)N(C(C)(C)C)C2)cc1 (stereo not given) | 13.09 |
| Cc1ccc(C(=O)N(C)CC(=O)N2CCCC2)c(C)c1 | -3.926 |
| CCCc1nc(C)cc(N2CCC3(CCC(=O)N(CC4CC4)C3)CC2)n1 | 5.96 |
| CC(C)CN1CCC2(Cc3ccccc3NC2=O)C1 (stereo not given) | 2.79 |
| O=C(O)C(F)(F)F.O=C(O)C(F)(F)F.c1ccc(OCc2n[nH]c3c2CN(CC2CC2)C3)nc1 | 5.634 |
| CCCS(=O)(=O)N1CCCC(c2cccc(C(=O)O)c2)C1 (stereo not given) | 9.239 |
| Cc1ccc(CN2CCC[C@@H]3CN(C(=O)c4ccco4)C[C@@H]32)o1.O=C(O)C(F)(F)F | -0.1922 |
| O=C1[C@@H]2CCN(Cc3ccc(F)cc3)C[C@@H]2OCCN1c1cccnc1 | -21 |
| Cc1ccc2nc(C3CCN(CCO)CC3)nn2c1 | -22.16 |
| COc1ccsc1C(=O)N1CCCC(n2nc(C)nc2C)C1 (stereo not given) | -12.01 |
| O=C1CCCN1Cc1ncn2c1CN(C(=O)Cc1cccs1)CCC2 | 106.6 |
| CCCNC(=O)NCc1cccnc1OC | 1.177 |
| Cc1noc([C@@H]2C[C@H](NC(=O)NC(C)C)CN2C)n1 | -7.021 |
| Cc1ccc(CN(Cc2ccncc2)C2CC(C)(C)NC(C)(C)C2)o1.O=C(O)CC(O)(CC(=O)O)C(=O)O | 117.7 |
| CO[C@H]1CN(C(=O)c2ccc(-c3ccccc3)[nH]2)CC[C@H]1N | 104.8 |
| OC1(CNc2ccc(Br)cn2)CCSCC1 | 5.842 |
| CN(C(=O)C1CC(=O)N(CCc2ccccc2)C1)c1nccs1 (stereo not given) | 3.016 |
| COc1ccc(-c2nc(C3CCNCC3)cc3c2ncn3C)cc1.Cl.Cl | -43.66 |
| Cc1ccc(CN(C)C(=O)CN2CCCCC2Cn2cncn2)o1 (stereo not given) | -8.08 |

| Structure (SMILES) | Percent Effect [%] |
| --- | --- |
| O=c1[nH]nc(SCC2CCCCO2)n1C1CC1 (stereo not given) | 3.518 |
| CCC(CC)C(CNC(=O)Nc1cnn(CCOC)c1)N(C)C (stereo not given) | -1.824 |
| CCc1c(C)nn(CCN2CC3(CCOC3)CCC2=O)c1C (stereo not given) | -12.78 |
| Cn1cc(NS(=O)(=O)c2ccc(OC(F)(F)F)cc2)ccc1=O | -16.2 |
| CCCC(=O)Nc1sc(C(=O)OCC)c(C)c1C#N | 10.62 |
| NC(=O)c1cncc(N2CCN(Cc3ccc(F)cc3Cl)CC2)n1 | -6.115 |
| Cc1ccc(CNC(=O)NCCCn2nc3ccccn3c2=O)s1 | 0.9307 |
| Cc1cnn(CC2CN(Cc3cccc(OC(C)C)c3)CCO2)c1 (stereo not given) | 92.31 |
| Cc1cc(CN(C)C(=O)NCc2ccco2)no1 | 6.91 |
| CS(=O)(=O)N1CCOCC2(CCN(Cc3ccc[nH]3)CC2)C1.O=C(O)C(F)(F)F | -6.777 |
| Clc1cc(CN2CCCC2Cn2cncn2)c2ncccc2c1 (stereo not given) | 9.576 |
| Cc1ccc(C2(O)CCN(Cc3nnc(-c4cccnc4)o3)CC2)nc1 | -8.871 |
| O=C(c1ccc(O)c(Cl)c1)N1CCC(c2n[nH]c(C3CC3)n2)CC1 | 7.915 |
| O=C(c1ccoc1)N1CC[C@H]2[C@H]1CCN2S(=O)(=O)C1CC1 | -16.54 |
| O=C(c1cc(-c2ccco2)nc2c(Cl)cccc12)N1C[C@H]2CNC[C@H]2C1 | 10.23 |
| Cc1nc(-c2ccccc2)sc1CNC1CCc2ncnn2C1 (stereo not given) | 88.63 |
| COCCc1noc(Cn2c(=O)[nH]c3ccccc32)n1 | 95.59 |
| Cc1cc(C)n(CCN2CCOC(CNc3cccnn3)C2)n1 (stereo not given) | 103.1 |
| O=C(NC1CCCC1)[C@H]1C[C@H]2OCC[C@H]2N(Cc2ccoc2)C1.O=C(O)C(F)(F)F | 13.19 |
| Cc1ccn(-c2ccc(C(=O)N3CCCC(n4ccnc4)C3)cc2)n1 (stereo not given) | 4.214 |
| CNC(=O)c1cccnc1NCc1ccc(Cn2ccnc2)cc1 | -15.36 |
| O=C1CCC2(CCN(Cc3cc(F)ccc3Cl)CC2)CN1C1CCCC1 | -0.02537 |

| Structure (SMILES) | Percent Effect [%] |
| --- | --- |
| O=C(NCCN1CCCC1)c1cc2c(s1)CCN2c1ncccn1 | 97.7 |
| CC(=O)N1CCOCC(Cc2ccc3c(ccn3C(C)=O)c2)C1 (stereo not given) | 130 |
| N#Cc1cn(C2CC2)c(=O)n(CC(O)c2ccccc2F)c1=O (stereo not given) | -13.9 |
| Cc1noc(C)c1CN(C)C(C)c1cccs1 (stereo not given) | -4.592 |
| Cn1cc(CCC(=O)N2CCCN(c3ncccc3C#N)CC2)cn1 | 89.9 |
| CCc1n[nH]c(C2CN(C(=O)Cc3ccc(C)nc3)CCO2)n1 (stereo not given) | 17.82 |
| CCn1ccnc1C1CCN(Cc2cccc(Cl)c2)CC1 | 9.663 |
| CN(C)C(CNCc1nc(-c2ccsc2)no1)c1cccc(F)c1 (stereo not given) | 29.87 |
| Cc1cnn(CC2CCCN2C(=O)c2ccc(Cl)cc2F)c1 (stereo not given) | 130.9 |
| N#Cc1ccccc1OCCN1CCCC(c2noc(C3CC3)n2)C1 (stereo not given) | 29.76 |
| CCOCC1CN(Cc2ccc(OC)cc2)Cc2nn(C)cc21.O=C(O)C(F)(F)F (stereo not given) | 11.5 |
| CCc1nc(CC)n(CC(=O)NCc2ccccc2C)n1 | 109.4 |
| Cc1csc(C(C#N)C(=O)Nc2ccccc2)n1 (stereo not given) | -10.65 |
| CCOc1ccc(NC(=O)N2CCOC(C(N)=O)C2)cc1Cl (stereo not given) | 142.8 |
| Cc1ccc(CN(C(=O)NCCNC(=O)c2cccnc2)C(C)C)o1 | -0.6443 |
| COCCN1CCC(CNC(=O)C2(c3cccc(C)c3)CC2)C1 (stereo not given) | 112.6 |
| Cc1nn(C)c(C)c1CCC(=O)N1CCCC(n2cccn2)C1 (stereo not given) | 104.5 |
| Cc1cc(N2CCc3c(ncn3C)C2)nc(N)n1 | -0.5866 |
| CSc1ccc(CNC2CCN(CCc3ccncc3)CC2)cc1 | -23.46 |
| Cc1nsc(NC(=O)N2CCCC2C)n1 (stereo not given) | -6.715 |
| CCOc1cc(CNc2nnn(C)n2)ccc1OCc1ccc(Cl)cc1 | 121.9 |
| O=C(NCc1ccccn1)NC1CCCN(c2ncccn2)C1 (stereo not given) | 20.37 |
